# The full ranking holds about 33,000 sequences; the median of “E-score (-0.5 to 0.5)” is about -0.054, and the highest 2% start at about 0.39. Shown is part of a subset that was picked to be rich in the highest values.
# Target: Ylr278c (UniProt Q05854)
# Experiment: PBM E-score (8-mer binding enrichment) (E-score (-0.5 to 0.5)); higher = stronger / more preferred TF binding
# Settings: protein concentration: 200 nM; construct: GST-DNA-binding domain
# Outline: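 E-scores (a modified Wilcoxon-Mann-Whitney statistic) were assigned by the Universal PBM Analysis Suite to every ungapped eight-base word pooled with its reverse complement. The input came from universal all-10-mer Agilent arrays made double-stranded by primer extension and probed with GST-tagged yeast transcription factors at about 100-200 nM. Fluorescent anti-GST detected bound protein, and masliner normalised the scans.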
# Sequence of UniProt Q05854 (Q05854 whole entry): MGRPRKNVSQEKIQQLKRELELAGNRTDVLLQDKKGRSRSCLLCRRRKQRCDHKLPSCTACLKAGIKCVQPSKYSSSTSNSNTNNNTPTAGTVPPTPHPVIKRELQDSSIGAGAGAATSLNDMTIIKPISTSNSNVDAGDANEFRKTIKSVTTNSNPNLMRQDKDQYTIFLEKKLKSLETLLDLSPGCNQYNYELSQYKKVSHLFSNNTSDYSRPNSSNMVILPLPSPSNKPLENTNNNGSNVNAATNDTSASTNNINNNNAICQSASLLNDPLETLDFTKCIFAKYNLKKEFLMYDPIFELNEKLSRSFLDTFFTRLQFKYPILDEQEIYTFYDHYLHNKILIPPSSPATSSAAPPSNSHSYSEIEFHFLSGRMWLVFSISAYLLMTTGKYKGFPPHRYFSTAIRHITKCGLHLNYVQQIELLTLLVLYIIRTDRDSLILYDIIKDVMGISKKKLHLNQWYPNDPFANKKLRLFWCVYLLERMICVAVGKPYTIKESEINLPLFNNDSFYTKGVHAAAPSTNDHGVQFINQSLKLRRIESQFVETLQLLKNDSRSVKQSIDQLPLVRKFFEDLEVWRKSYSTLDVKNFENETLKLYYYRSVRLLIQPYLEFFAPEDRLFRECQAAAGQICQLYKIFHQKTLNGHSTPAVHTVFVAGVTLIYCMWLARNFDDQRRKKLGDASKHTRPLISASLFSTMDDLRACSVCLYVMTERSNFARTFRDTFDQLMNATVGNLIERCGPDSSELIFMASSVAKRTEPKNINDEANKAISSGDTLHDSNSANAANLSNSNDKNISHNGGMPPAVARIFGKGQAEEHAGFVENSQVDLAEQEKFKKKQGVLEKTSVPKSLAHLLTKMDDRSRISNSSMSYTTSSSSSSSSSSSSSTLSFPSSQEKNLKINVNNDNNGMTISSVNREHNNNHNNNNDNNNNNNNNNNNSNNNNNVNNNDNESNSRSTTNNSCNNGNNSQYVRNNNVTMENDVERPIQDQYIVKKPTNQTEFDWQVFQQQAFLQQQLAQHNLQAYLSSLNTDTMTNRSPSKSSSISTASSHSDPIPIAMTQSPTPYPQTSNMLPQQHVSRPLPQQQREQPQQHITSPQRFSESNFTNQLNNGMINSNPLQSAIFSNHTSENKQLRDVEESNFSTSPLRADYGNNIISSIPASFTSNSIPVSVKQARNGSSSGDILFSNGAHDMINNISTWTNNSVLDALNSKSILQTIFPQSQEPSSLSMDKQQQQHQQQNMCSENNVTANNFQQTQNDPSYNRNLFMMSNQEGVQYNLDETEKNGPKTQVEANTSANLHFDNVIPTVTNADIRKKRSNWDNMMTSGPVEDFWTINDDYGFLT
row,Sequence,PBM E-score
1,CCCAGTCA,-0.242
2,AATGCATT,-0.0548
3,AACCGAAT,0.133
4,GCCGGCCC,0.248
5,CACCTCCC,-0.129
6,AGATCCGA,0.344
7,CCCAGGAG,-0.188
8,CTTCCGAC,0.273
9,ACCTCTGC,-0.209
10,AACCGGGG,0.321
11,CATCCCCC,-0.0212
12,ATGGTGTG,-0.23
13,ATCCTCAG,0.0306
14,GGCCCGTA,0.173
15,ATCATGAT,-0.14
16,ACCGCGGT,0.178
17,CACCGCTG,-0.0372
18,CCTGAAGA,-0.0995
19,GGACGGAC,0.359
20,ATTCCAGA,0.0166
21,CGGAGCCC,0.37
22,CCTCCGCG,0.416
23,CGGGCCCG,0.398
24,ACATTCAA,0.0683
25,TACCAGGA,-0.0496

row,Sequence,PBM E-score
1,AACACCGC,0.27
2,ATAGTCCG,0.413
3,GATTGCAC,0.0435
4,AGCTTCCG,0.24
5,CATCCCGA,0.262
6,TATCGGCA,0.264
7,ACACCTAG,-0.13
8,AAGGAGAA,-0.0157
9,AGCCTCCG,0.381
10,GTCGGAAA,0.424
11,CCGGATCG,0.396
12,GGATTTTA,0.283
13,CAATCATG,-0.214
14,CCCCCGGC,0.254
15,CCATAGGG,-0.154
16,ATGGCTGG,-0.209
17,AGATTGGG,0.0161
18,GCTCCAAA,-0.172
19,AGGACTTA,-0.0757
20,AGGAGTAC,-0.136
21,ATCCGAAC,0.344
22,GCGGGACC,0.216
23,AGGCGGAG,0.39
24,ATCGGGGC,0.296
25,GACGGTAA,0.127

row,Sequence,PBM E-score
1,TGCCGTAA,-0.0603
2,CTTTCCGA,0.354
3,CCGGGAGC,0.228
4,CATCGGTC,0.15
5,AACCCCGT,0.381
6,ACTACGCT,-0.0389
7,CGCCAAAC,0.0632
8,CAGGACTG,-0.287
9,CTCCGGTC,0.455
10,CCATAAGC,-0.105
11,CACCGGTG,0.306
12,GGATCGGA,0.438
13,GGGAGTGA,0.0441
14,CTTAAGAA,-0.14
15,GCTTGTTA,0.0864
16,TAGCCGGA,0.42
17,AGCCTGGC,-0.226
18,CCGAGGAG,0.183
19,ACGCAGGA,-0.166
20,CCGGAACA,0.442
21,GTCGGGCA,0.0838
22,CAGATTAC,-0.0164
23,GTTCCGCA,0.289
24,ATTCGGAG,0.422
25,GGCCGCAC,0.23

row,Sequence,PBM E-score
1,CGTGGGCA,-0.16
2,GTGCTCCA,-0.118
3,GTCCGTAA,0.331
4,AGAGATGC,-0.0846
5,AATCCCCA,-0.0702
6,GGGTCGCA,0.139
7,CACCAAAC,-0.119
8,TGTGGAAA,-0.0101
9,GGCCGACA,0.248
10,AAGCAATT,-0.0901
11,AAGCCGGA,0.417
12,ATACCCCG,0.401
13,CAACTGCC,-0.00091
14,CTACGGAG,0.398
15,CAACCCGG,0.229
16,TCCGCGGA,0.44
17,ACATTCCG,0.332
18,GTACGGAC,0.249
19,AGGTCAAA,-0.237
20,GCACCGGC,0.264
21,CGATCGGA,0.44
22,ACCGGACA,0.401
23,ATACGGAG,0.425
24,TAGCTTAA,-0.198
25,CATTCAAG,-0.154

row,Sequence,PBM E-score
1,ATCGAAAG,-0.0309
2,ACGGACTA,0.315
3,ATTCCGTG,0.361
4,GCCCGGGC,0.356
5,AAGGGTCC,0.216
6,AAGCATAT,-0.014
7,CGCGCGGA,0.398
8,CTTGGAGA,-0.0088
9,ATGCCGGG,0.336
10,GTCCGGAA,0.44
11,GCCGGAGA,0.459
12,CTCCTATC,-0.0262
13,ACACCGGC,0.355
14,AATCCGAA,0.39
15,ACTCATCC,-0.0863
16,CGGAGATA,0.483
17,CGGATATA,0.393
18,AAATAGCC,-0.00231
19,AACCGGTC,0.198
20,CAGCTCCA,-0.152
21,CAGCCGGC,0.296
22,ATTCCGTA,0.33
23,CATCCGGA,0.436
24,AATTCCCT,-0.103
25,AAATTCCA,0.115

row,Sequence,PBM E-score
1,CTACGGCC,0.123
2,AGCGGACA,0.294
3,CGCCGAAG,0.365
4,AAGTGGGG,0.0493
5,CTCAGTCA,-0.282
6,CGGTCAGA,0.0192
7,GGGGAGTA,0.0376
8,CGGAAATC,0.41
9,ACCTTCTA,-0.186
10,CAGTCCGG,0.367
11,AGTGCGAG,-0.276
12,ATTTTCCA,0.0304
13,CGGGGATC,0.408
14,CTTAGTCA,-0.184
15,CGCCGCCG,0.362
16,ATATCCGC,0.38
17,CCTTTCGC,0.0666
18,GCGTCTTA,-0.209
19,CATTCTCC,0.191
20,ACATCCGG,0.444
21,CCCCTTAC,-0.195
22,ACGTCCGC,0.299
23,CAATGCCG,0.365
24,GGGAGGAC,0.0177
25,TCCGGAGA,0.483

row,Sequence,PBM E-score
1,CACGGAGC,0.403
2,GCCAACGA,-0.181
3,AGTGGGAT,-0.00431
4,ACTGATGC,-0.0244
5,ACCAAGAG,-0.29
6,ATCTCCGG,0.493
7,GCCTCCAC,-0.044
8,GTCCGGGA,0.38
9,AAACCCGC,0.287
10,CCGGCCGC,0.327
11,GTGCTCAA,-0.104
12,ACCGCGGA,0.407
13,GTATTGTA,0.0802
14,ACCGGAAT,0.389
15,ATCTCGGG,0.278
16,ACTCCGTC,0.459
17,GCTGAACA,-0.153
18,ACCTCCTC,-0.0564
19,GAGTCGGA,0.387
20,CCATTCAC,-0.042
21,CGGCGCCG,0.461
22,ATCCGGCA,0.369
23,ACTTCAGG,-0.0351
24,CCGCCCGC,0.349
25,ATTTGTCA,-0.182

row,Sequence,PBM E-score
1,AAAACTCC,0.386
2,AACCGGAT,0.367
3,CTCCGACC,0.458
4,ATTCCGCC,0.418
5,CGAATCCA,-0.0549
6,AGGGCCCG,0.152
7,CAGTGCGG,0.257
8,CGCCGGAC,0.447
9,TCGGACGA,0.271
10,AGTTGGTA,-0.238
11,AAATCAAC,-0.111
12,GCGGAGCC,0.394
13,TCTCCGAA,0.455
14,CCTACAGA,-0.256
15,ATACCCCA,0.00063
16,ACTCCACA,-0.0234
17,AAACCAGC,0.0107
18,GAACTACC,0.0269
19,ATGTCCTG,-0.0169
20,ATGCTCCG,0.425
21,TCAGAGCA,-0.282
22,CACCATCA,-0.0978
23,ATTCGCTC,0.0759
24,CTGGATTC,-0.00018
25,AAACAGAA,-0.207

row,Sequence,PBM E-score
1,CCCTCCTA,-0.107
2,CCTTAGAG,-0.172
3,CAGCCGGA,0.434
4,ATTATAGC,-0.086
5,AGGAGTGC,-0.139
6,ACATCCGA,0.356
7,AGCCGGCT,0.247
8,AACCAGGG,-0.155
9,TTACGGAA,0.283
10,AAACTGCC,-0.0969
11,AAGCCCGC,0.266
12,CTTTCATC,-0.135
13,ATGTCGGC,0.0736
14,ATCCGTCC,0.18
15,ATTTTCCG,0.421
16,ATCCGAGC,0.266
17,ACGACGGA,0.301
18,GCTTGGCA,-0.34
19,CATCTCCA,0.0295
20,CTTTTGCC,0.093
21,ACTGAGGC,0.105
22,TAAGGGCA,-0.144
23,ATTATCCG,0.393
24,TAACCGGA,0.431
25,CACGGACC,0.282

row,Sequence,PBM E-score
1,TACGCGAA,-0.0238
2,TACTCATA,-0.285
3,ACTCGGTG,0.0389
4,TAACTTGA,-0.237
5,GGGAGCCA,-0.264
6,GTGGAGAA,-0.0956
7,CTCTGATC,-0.271
8,TCATCGAA,-0.174
9,GATCCAGC,0.0556
10,AGGCCGGC,0.342
11,CGGCGGAC,0.411
12,AGGCATTA,-0.134
13,AACCGCAG,-0.0582
14,AAGGCCCG,0.128
15,GGAACTCC,0.393
16,CGGATCGA,0.19
17,ACAGGAGT,-0.0336
18,CGGCGGAA,0.438
19,CCCCTGAA,-0.144
20,GGAGCAGA,0.109
21,TAACCGCA,0.0534
22,GATAGTGA,-0.0321
23,ATTTCCCC,0.127
24,CTCCGCAA,0.409
25,CCCGAGGA,0.061

row,Sequence,PBM E-score
1,ATCCGTGG,0.299
2,TCACCGGA,0.394
3,ATTAGGGA,-0.0669
4,ATCCCCGC,0.393
5,CCCGGACC,0.376
6,ACGGACAC,0.194
7,CGGAGTGA,0.459
8,ACCTAAGC,0.0293
9,AGGATCCG,0.226
10,ATTGAACG,-0.114
11,AGGAATAG,0.102
12,AGGAGTCC,0.13
13,AAGGTCAA,-0.195
14,ATGTTCCC,-0.0151
15,TACCCGAA,0.0727
16,AGCCGGTG,0.246
17,AGGATTTC,0.0497
18,GGTCTTAC,-0.0198
19,GCAACAGA,0.0725
20,ACCGCCGC,0.235
21,AGTCCGTC,0.381
22,TCCGACGA,0.397
23,GCTCCCGA,0.0641
24,AGCACCGC,0.121
25,GGCTAGAA,0.0303

row,Sequence,PBM E-score
1,CGGCGGCC,0.322
2,GGCCGGCC,0.372
3,CTGAGTGC,-0.133
4,CCGCGGCG,0.364
5,CTGCGACA,0.094
6,CAACGCCG,0.318
7,CTCCGTAC,0.358
8,CTTCGGAC,0.399
9,AGCCGGTC,0.134
10,AAATCCTA,0.0982
11,GACCCCGA,0.336
12,AATGGGCC,0.0902
13,ACCCCGAT,0.426
14,CGAGCTGC,-0.00491
15,TGCCGGCA,0.347
16,ATACTCCA,-0.0317
17,ATGTCCCG,0.319
18,ATCGGACC,0.412
19,TCCCCCGA,0.263
20,AACGCGGC,0.183
21,ATTCCGAA,0.456
22,AATTTCCG,0.448

# From the supplement of paper PMC3334620
